Where a name gives a salt, the structure may show the parent alone. ± gives the uncertainty stated by the source.
System: Candida albicans SNY425 biofilm
Assay: biofilm OD600 with compound plus antifungal (OD600 (absorbance)); higher = more biofilm remaining
[1] = assay detail: disruption of 24-h mature biofilm (compound + antifungal for a second 24 h)
[2] = assay detail: sustained inhibition (compound + antifungal during 90-min adherence and 24-h growth)

SMILES | biofilm OD600 [1] | biofilm OD600 [2]
CC(C)(C)NC(=O)[C@@H]1C[C@@H]2CCCC[C@@H]2CN1C[C@@H](O)[C@H](Cc1ccccc1)NC(=O)[C@H](CC(N)=O)NC(=O)c1ccc2ccccc2n1 [saquinavir] + C[C@@H]1[C@H](O)[C@@H](C)/C=C/C=C/C=C/C=C/C=C/C=C/C=C/[C@H](O[C@@H]2O[C@H](C)[C@@H](O)[C@H](N)[C@@H]2O)C[C@@H]2O[C@](O)(C[C@@H](O)C[C@@H](O)[C@H](O)CC[C@@H](O)C[C@@H](O)CC(=O)O[C@H]1C)C[C@H](O)[C@H]2C(=O)O [amphotericin B] (first compound 12.5 µM) | 0.243 ± 0.0076 | 0.0922 ± 0.0023
CCC[C@@]1(CCc2ccccc2)CC(O)=C([C@H](CC)c2cccc(NS(=O)(=O)c3ccc(C(F)(F)F)cn3)c2)C(=O)O1 [tipranavir] + CC[C@H](C)C[C@H](C)CCCCCCCCC(=O)N[C@H]1C[C@@H](O)[C@@H](NCCN)NC(=O)[C@@H]2[C@@H](O)CCN2C(=O)[C@H]([C@H](O)CCN)NC(=O)[C@H]([C@H](O)[C@@H](O)c2ccc(O)cc2)NC(=O)[C@@H]2C[C@@H](O)CN2C(=O)[C@H]([C@@H](C)O)NC1=O [caspofungin] (first compound 12.5 µM) | 0.268 ± 0.011 | 0.192 ± 0.0071
C[C@H](NC(=O)[C@@H]1CCCN1C(=O)[C@@H]1CCCN1C(=O)[C@@H](O)[C@H](N)Cc1ccccc1)C(N)=O [Apstatin] + OC(Cn1cncn1)(Cn1cncn1)c1ccc(F)cc1F [fluconazole] (first compound 12.5 µM) | 0.287 ± 0.01 | 0.118 ± 0.0072
CC(NC(=O)C(Cc1ccccc1)NC(=O)OCc1ccccc1)C(=O)CF (stereo not drawn) + CC[C@H](C)C[C@H](C)CCCCCCCCC(=O)N[C@H]1C[C@@H](O)[C@@H](NCCN)NC(=O)[C@@H]2[C@@H](O)CCN2C(=O)[C@H]([C@H](O)CCN)NC(=O)[C@H]([C@H](O)[C@@H](O)c2ccc(O)cc2)NC(=O)[C@@H]2C[C@@H](O)CN2C(=O)[C@H]([C@@H](C)O)NC1=O [caspofungin] (first compound 12.5 µM) | 0.3 ± 0.005 | 0.185 ± 0.0046
Nc1ccc(CC(CC(=O)O)C(=O)O)cc1 [4-Amino-D, L-benzylsuccinic acid] + CC[C@H](C)C[C@H](C)CCCCCCCCC(=O)N[C@H]1C[C@@H](O)[C@@H](NCCN)NC(=O)[C@@H]2[C@@H](O)CCN2C(=O)[C@H]([C@H](O)CCN)NC(=O)[C@H]([C@H](O)[C@@H](O)c2ccc(O)cc2)NC(=O)[C@@H]2C[C@@H](O)CN2C(=O)[C@H]([C@@H](C)O)NC1=O [caspofungin] (first compound 12.5 µM) | 0.295 ± 0.016 | 0.187 ± 0.0071
CC(C)C[C@H](NC(=O)N[C@H](C(=O)N[C@@H](CCC(N)=O)C(=O)N[C@@H](C)C=O)[C@@H]1CCNC(=N)N1)C(=O)O [Elastatinal] + OC(Cn1cncn1)(Cn1cncn1)c1ccc(F)cc1F [fluconazole] (first compound 12.5 µM) | 0.249 ± 0.0066 | 0.16 ± 0.014
CCOC(=O)[C@H](CCc1ccccc1)N[C@@H](C)C(=O)N1CCC[C@H]1C(=O)O [Enalapril] + CC[C@H](C)C[C@H](C)CCCCCCCCC(=O)N[C@H]1C[C@@H](O)[C@@H](NCCN)NC(=O)[C@@H]2[C@@H](O)CCN2C(=O)[C@H]([C@H](O)CCN)NC(=O)[C@H]([C@H](O)[C@@H](O)c2ccc(O)cc2)NC(=O)[C@@H]2C[C@@H](O)CN2C(=O)[C@H]([C@@H](C)O)NC1=O [caspofungin] (first compound 12.5 µM) | 0.266 ± 0.012 | 0.207 ± 0.011
CCOC(=O)c1ccc(OC(=O)CCCCCNC(=N)N)cc1 [Gabexate mesylate] + CC[C@H](C)C[C@H](C)CCCCCCCCC(=O)N[C@H]1C[C@@H](O)[C@@H](NCCN)NC(=O)[C@@H]2[C@@H](O)CCN2C(=O)[C@H]([C@H](O)CCN)NC(=O)[C@H]([C@H](O)[C@@H](O)c2ccc(O)cc2)NC(=O)[C@@H]2C[C@@H](O)CN2C(=O)[C@H]([C@@H](C)O)NC1=O [caspofungin] (first compound 12.5 µM) | 0.26 ± 0.0083 | 0.181 ± 0.006
O=c1oc(Cl)c(Cl)c2ccccc12 [3,4-Dichloroisocoumarin] + C[C@@H]1[C@H](O)[C@@H](C)/C=C/C=C/C=C/C=C/C=C/C=C/C=C/[C@H](O[C@@H]2O[C@H](C)[C@@H](O)[C@H](N)[C@@H]2O)C[C@@H]2O[C@](O)(C[C@@H](O)C[C@@H](O)[C@H](O)CC[C@@H](O)C[C@@H](O)CC(=O)O[C@H]1C)C[C@H](O)[C@H]2C(=O)O [amphotericin B] (first compound 12.5 µM) | 0.252 ± 0.013 | 0.196 ± 0.0087
CC(C)C[C@H](NC(=O)[C@H]1O[C@@H]1C(=O)O)C(=O)NCCCCN=C(N)N + C[C@@H]1[C@H](O)[C@@H](C)/C=C/C=C/C=C/C=C/C=C/C=C/C=C/[C@H](O[C@@H]2O[C@H](C)[C@@H](O)[C@H](N)[C@@H]2O)C[C@@H]2O[C@](O)(C[C@@H](O)C[C@@H](O)[C@H](O)CC[C@@H](O)C[C@@H](O)CC(=O)O[C@H]1C)C[C@H](O)[C@H]2C(=O)O [amphotericin B] (first compound 12.5 µM) | 0.266 ± 0.0082 | 0.209 ± 0.0073
NCC1CCC(C(=O)N[C@@H](Cc2ccccc2)C(=O)Nc2ccc(CC(=O)O)cc2)CC1 (stereo partly drawn) + C[C@@H]1[C@H](O)[C@@H](C)/C=C/C=C/C=C/C=C/C=C/C=C/C=C/[C@H](O[C@@H]2O[C@H](C)[C@@H](O)[C@H](N)[C@@H]2O)C[C@@H]2O[C@](O)(C[C@@H](O)C[C@@H](O)[C@H](O)CC[C@@H](O)C[C@@H](O)CC(=O)O[C@H]1C)C[C@H](O)[C@H]2C(=O)O [amphotericin B] (first compound 12.5 µM) | 0.271 ± 0.0064 | 0.182 ± 0.017
CC(C)C[C@@H](C=O)NC(=O)[C@H](CC(C)C)NC(=O)[C@H](CC(C)C)NC(=O)OCc1ccccc1 + C[C@@H]1[C@H](O)[C@@H](C)/C=C/C=C/C=C/C=C/C=C/C=C/C=C/[C@H](O[C@@H]2O[C@H](C)[C@@H](O)[C@H](N)[C@@H]2O)C[C@@H]2O[C@](O)(C[C@@H](O)C[C@@H](O)[C@H](O)CC[C@@H](O)C[C@@H](O)CC(=O)O[C@H]1C)C[C@H](O)[C@H]2C(=O)O [amphotericin B] (first compound 12.5 µM) | 0.29 ± 0.0045 | 0.209 ± 0.017
CNC(=O)[C@H](Cc1c[nH]c2ccccc12)NC(=O)[C@@H](CC(=O)NO)CC(C)C + OC(Cn1cncn1)(Cn1cncn1)c1ccc(F)cc1F [fluconazole] (first compound 12.5 µM) | 0.272 ± 0.014 | 0.158 ± 0.0086
NC(N)=NCCC[C@H](NC(=O)[C@@H]1CCCN1C(=O)[C@H](N)Cc1ccccc1)C(=O)CCl + CC[C@H](C)C[C@H](C)CCCCCCCCC(=O)N[C@H]1C[C@@H](O)[C@@H](NCCN)NC(=O)[C@@H]2[C@@H](O)CCN2C(=O)[C@H]([C@H](O)CCN)NC(=O)[C@H]([C@H](O)[C@@H](O)c2ccc(O)cc2)NC(=O)[C@@H]2C[C@@H](O)CN2C(=O)[C@H]([C@@H](C)O)NC1=O [caspofungin] (first compound 12.5 µM) | 0.274 ± 0.0098 | 0.189 ± 0.011
CCN1C(=O)C=CC1=O [N-Ethylmaleimide] + CC[C@H](C)C[C@H](C)CCCCCCCCC(=O)N[C@H]1C[C@@H](O)[C@@H](NCCN)NC(=O)[C@@H]2[C@@H](O)CCN2C(=O)[C@H]([C@H](O)CCN)NC(=O)[C@H]([C@H](O)[C@@H](O)c2ccc(O)cc2)NC(=O)[C@@H]2C[C@@H](O)CN2C(=O)[C@H]([C@@H](C)O)NC1=O [caspofungin] (first compound 4 µM) | 0.281 ± 0.013 | 0.17 ± 0.0037
CC(C)C[C@@H](C=O)NC(=O)[C@H](CC(C)C)NC(=O)[C@H](CC(C)C)NC(=O)OCc1ccccc1 + OC(Cn1cncn1)(Cn1cncn1)c1ccc(F)cc1F [fluconazole] (first compound 12.5 µM) | 0.277 ± 0.0062 | 0.148 ± 0.0097
Cc1c(O)cccc1C(=O)N[C@@H](CSc1ccccc1)[C@H](O)CN1C[C@H]2CCCC[C@H]2C[C@H]1C(=O)NC(C)(C)C [nelfinavir] + C[C@@H]1[C@H](O)[C@@H](C)/C=C/C=C/C=C/C=C/C=C/C=C/C=C/[C@H](O[C@@H]2O[C@H](C)[C@@H](O)[C@H](N)[C@@H]2O)C[C@@H]2O[C@](O)(C[C@@H](O)C[C@@H](O)[C@H](O)CC[C@@H](O)C[C@@H](O)CC(=O)O[C@H]1C)C[C@H](O)[C@H]2C(=O)O [amphotericin B] (first compound 12.5 µM) | 0.237 ± 0.0057 | 0.112 ± 0.01
CC(C)C[C@H](NP(=O)(O)O[C@@H]1O[C@@H](C)[C@H](O)[C@@H](O)[C@H]1O)C(=O)N[C@@H](Cc1c[nH]c2ccccc12)C(=O)O [Phosphoramidon] + CC[C@H](C)C[C@H](C)CCCCCCCCC(=O)N[C@H]1C[C@@H](O)[C@@H](NCCN)NC(=O)[C@@H]2[C@@H](O)CCN2C(=O)[C@H]([C@H](O)CCN)NC(=O)[C@H]([C@H](O)[C@@H](O)c2ccc(O)cc2)NC(=O)[C@@H]2C[C@@H](O)CN2C(=O)[C@H]([C@@H](C)O)NC1=O [caspofungin] (first compound 12.5 µM) | 0.273 ± 0.012 | 0.191 ± 0.013
O=c1oc(Cl)c(Cl)c2ccccc12 [3,4-Dichloroisocoumarin] + CC[C@H](C)C[C@H](C)CCCCCCCCC(=O)N[C@H]1C[C@@H](O)[C@@H](NCCN)NC(=O)[C@@H]2[C@@H](O)CCN2C(=O)[C@H]([C@H](O)CCN)NC(=O)[C@H]([C@H](O)[C@@H](O)c2ccc(O)cc2)NC(=O)[C@@H]2C[C@@H](O)CN2C(=O)[C@H]([C@@H](C)O)NC1=O [caspofungin] (first compound 12.5 µM) | 0.246 ± 0.014 | 0.21 ± 0.014

— the supplement of paper PMC7261846
